# Counter-ions that a name gives are not always drawn. ± gives the standard deviation of the averaged measurements. In all, about 1,900 compounds were measured (“normalised cell viability (NPI; 0 = phenylarsine oxide control, 1 = DMSO control)”: median about 1, lowest 2% from about 0.039 on). The sample as a whole holds a higher share of the lowest values than the screen did.
# Tested on: NCI-H1944
# Assay: normalised cell viability (NPI; 0 = phenylarsine oxide control, 1 = DMSO control) (fraction of DMSO control); NCI-H1944 is a non-small cell lung cancer line; higher = more viable cells (less compound toxicity)
# Settings: 6 days
# [1] = glucocorticoid arm: hydrocortisone 2.75 uM co-treatment, compound 1 µM
# [2] = glucocorticoid arm: hydrocortisone 2.75 uM co-treatment, compound 5 µM
# [3] = glucocorticoid arm: hydrocortisone 2.75 uM pre-treated 2 days and continued, compound 1 µM
# [4] = glucocorticoid arm: hydrocortisone 2.75 uM pre-treated 2 days and continued, compound 5 µM
# [5] = glucocorticoid arm: vehicle, compound 1 µM
# [6] = glucocorticoid arm: vehicle, compound 5 µM
# 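Also: CTB read-out in 384-well plates, triplicate wells, NPI normalised per plate against 1 µM phenylarsine oxide (0) and 0.1% DMSO (1) controls.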
Compound,normalised cell viability [1],normalised cell viability [2],normalised cell viability [3],normalised cell viability [4],normalised cell viability [5],normalised cell viability [6]
CN/C(=N\c1ccc(C2=NNC(=O)CC2C)cc1)NC#N (stereo unspecified),0.9943 ± 0.0046,0.992 ± 0.018,0.875 ± 0.22,0.9957 ± 0.0051,0.995 ± 0.005,0.997 ± 0.0052
CCN1C(=CC(C)=O)Sc2ccc(OC)cc21,0.982 ± 0.01,0.823 ± 0.013,0.994 ± 0.017,0.839 ± 0.021,1.01 ± 0.01,0.983 ± 0.017
Cc1cc(N2CCOCC2)cc2[nH]c(-c3c(NCC(O)c4cccc(Cl)c4)cc[nH]c3=O)nc12 (stereo unspecified),0.277 ± 0.0085,0.205 ± 0.011,0.3733 ± 0.0021,0.267 ± 0.0095,0.753 ± 0.051,0.263 ± 0.036
CCCCCCCCCCCCCCCC(=O)NCC(COP(=O)([O-])OCC[N+](C)(C)C)OCC (racemic) [rac-2-Ethoxy-3-hexadecanamido-1-propylphosphocholine],1.01 ± 0.01,1.09 ± 0.023,1.007 ± 0.0058,1.113 ± 0.0058,1.013 ± 0.0058,1.02 ± 0.011
CN1CCC[C@@H]1Cc1c[nH]c2ccc(CCS(=O)(=O)c3ccccc3)cc12 [Eletriptan HBr],1.013 ± 0.0058,1.03 ± 0.015,1.01 ± 0.01,1.02 ± 0.021,1.002 ± 0.0067,1.002 ± 0.0072
COc1ccc(NC(=O)c2ccc(-c3ccc(-c4noc(C)n4)cc3C)cc2)cc1N1CCN(C)CC1,1.006 ± 0.0063,0.000294 ± 0.00029,1.02 ± 0.01,0.00887 ± 0.01,0.9987 ± 0.0023,0.000181 ± 0.0015
COc1ccccc1N1CCN(CCCCNC(=O)c2ccc3ccccc3c2)CC1,0.9887 ± 0.0098,0.984 ± 0.026,0.998 ± 0.014,0.988 ± 0.032,0.9913 ± 0.0029,0.961 ± 0.033
CCCCCCCCCCCCCCCc1cccc(O)c1C(=O)O [Anacardic acid],1 ± 0.015,1.02 ± 0.0063,1.01 ± 0.012,1.02 ± 0.022,1 ± 0.024,1.01 ± 0.019
S=C(S)N1CCCC1 [Ammonium pyrrolidinedithiocarbamate],1 ± 0.015,0.994 ± 0.024,1.01 ± 0.018,1.004 ± 0.01,1.002 ± 0.0076,0.416 ± 0.095
N=c1ccn2c(n1)O[C@H]1[C@H](O)[C@@H](CO)O[C@H]12 [Ancitabine hydrochloride],0.16 ± 0.012,0.103 ± 0.012,0.652 ± 0.079,0.211 ± 0.0064,0.0511 ± 0.0082,0.0465 ± 0.00057
CS(=O)(=O)N1CCc2c(-c3cnc(N)nc3)nc(N3CCOCC3)nc21,0.528 ± 0.021,0.513 ± 0.01,0.552 ± 0.058,0.627 ± 0.034,0.491 ± 0.024,0.651 ± 0.064
FC(F)c1nc2ccccc2n1-c1nc(N2CCOCC2)nc(N2CCOCC2)n1,0.649 ± 0.029,0.627 ± 0.013,0.603 ± 0.038,0.702 ± 0.054,0.691 ± 0.048,0.831 ± 0.028
Nc1cc(C(F)(F)F)c(-c2cc(N3CCOCC3)nc(N3CCOCC3)n2)cn1,0.6 ± 0.048,0.203 ± 0.0045,0.713 ± 0.038,0.411 ± 0.029,0.613 ± 0.059,0.0297 ± 0.0061
CSc1nc(N)c2ncn([C@@H]3O[C@H](COP(=O)(O)OP(=O)(O)O)[C@@H](O)[C@H]3O)c2n1 [2-Methylthioadenosine diphosphate trisodium],1.007 ± 0.0058,1.02 ± 0.026,1.01 ± 0.012,1.06 ± 0.082,0.9917 ± 0.0072,1 ± 0.017
C[C@@H]1C(=O)O[C@H]2C[C@@]34[C@H]5C[C@@H](C(C)(C)C)[C@]36[C@@H](OC(=O)[C@@H]6O)O[C@@]4(C(=O)O5)[C@]21O [Ginkgolide A],0.9947 ± 0.0084,0.986 ± 0.01,0.994 ± 0.016,0.997 ± 0.02,1.002 ± 0.0072,0.9947 ± 0.0051
CCc1c(C(=O)NCCc2ccc(N3CCCCC3)cc2)[nH]c2ccc(Cl)cc12,1.01 ± 0.018,0.993 ± 0.021,1.027 ± 0.0058,0.999 ± 0.011,1 ± 0.0095,0.982 ± 0.012

Compound,normalised cell viability [1],normalised cell viability [2],normalised cell viability [3],normalised cell viability [4],normalised cell viability [5],normalised cell viability [6]
NCC=CC(=O)O (stereo in doubt) [cis-4-Aminocrotonic acid],0.992 ± 0.0092,0.993 ± 0.015,0.9857 ± 0.0042,0.9765 ± 0.0092,0.973 ± 0.0079,0.9753 ± 0.0086
C[C@H]1C[C@H]2[C@@H]3CCC4=CC(=O)C=C[C@]4(C)[C@@]3(Cl)[C@@H](O)C[C@]2(C)[C@@]1(O)C(=O)CO [Beclomethasone],0.998 ± 0.0017,1.02 ± 0.01,1.01 ± 0.01,1,0.803 ± 0.031,0.738 ± 0.039
CC(C)[C@H](C(=O)Nc1ccc(C(=O)NO)cc1)c1ccccc1,0.752 ± 0.021,0.00258 ± 0.00047,0.897 ± 0.021,0.00754 ± 0.0016,0.172 ± 0.0081,0.00052 ± 0.00049
CCCCN(Cc1ccc(C(=O)NO)cc1)C(=O)Nc1ccccc1 [Nexturastat A],0.949 ± 0.017,0.9863 ± 0.0097,0.97 ± 0.02,0.963 ± 0.027,1.001 ± 0.009,0.967 ± 0.014
N#CC(=C(/N)Sc1ccccc1N)/C(C#N)=C(\N)Sc1ccccc1N,1.02 ± 0.011,1.08 ± 0.025,0.976 ± 0.016,1.01 ± 0.027,1.023 ± 0.0058,1.02 ± 0.015
CC#CCOC(=O)c1c(C)nc2sc3c(c2c1N)CCC(O)C3 (stereo unspecified),1.02 ± 0.021,1 ± 0.019,1.03 ± 0.038,1.03 ± 0.017,1.013 ± 0.0058,1.013 ± 0.0058
"COC1=C(OC)C(=O)c2ccccc2C1=O [2,3-Dimethoxy-1,4-naphthoquinone]",0.994 ± 0.01,0.905 ± 0.047,0.994 ± 0.0066,0.956 ± 0.01,0.997 ± 0.0027,0.8913 ± 0.0032
CCCCCC[C@@H]([C@@H](C)O)n1cnc2c(N)ncnc21 [erythro-9-(2-Hydroxy-3-nonyl)adenine hydrochloride],0.999 ± 0.001,0.992 ± 0.024,0.987 ± 0.012,0.997 ± 0.023,0.973 ± 0.0053,0.9777 ± 0.0055
CCCCCCCCCCCCCCCCCCOCC(COP(=O)([O-])OCC[N+](C)(C)C)OC (stereo unspecified),1.006 ± 0.0063,0.993 ± 0.015,0.9897 ± 0.0011,0.989 ± 0.028,0.9853 ± 0.0049,0.9957 ± 0.0059
CC(C)c1ccccc1Cc1cc(C(=O)Nc2ccc(S(=O)(=O)c3ccccc3C(C)(C)C)cc2)c(O)c(O)c1O,0.9933 ± 0.0099,0.826 ± 0.049,0.998 ± 0.014,0.961 ± 0.018,1.007 ± 0.0058,0.813 ± 0.033
CC(=O)NCC(=O)N1[C@@H]2CC[C@H]1c1ccc(Nc3ncc(C(F)(F)F)c(NC4CCC4)n3)cc12,0.712 ± 0.0091,0.552 ± 0.019,0.83 ± 0.0095,0.717 ± 0.01,0.301 ± 0.018,0.201 ± 0.017
C/C(=C\c1csc(C)n1)[C@@H]1C[C@@H]2O[C@]2(C)CCC[C@H](C)[C@H](O)[C@@H](C)C(=O)C(C)(C)[C@@H](O)CC(=O)N1 [Ixabepilone],0.132 ± 0.012,0.146 ± 0.018,0.484 ± 0.023,0.477 ± 0.05,0.0322 ± 0.0044,0.032 ± 0.004
CC(C)C[C@@H]1NC(=O)[C@@H](C(C)C)NC(=O)[C@@H]2CCCN2C(=O)[C@@H](CC(=O)O)NC(=O)[C@@H](Cc2c[nH]c3ccccc23)NC1=O,1.01 ± 0.014,1 ± 0.018,1.02 ± 0.025,1.003 ± 0.0061,0.9943 ± 0.005,1.013 ± 0.0058
Cc1ncc(-c2ccnc(Nc3ccc(S(C)(=O)=O)cc3)n2)n1C(C)C,0.584 ± 0.057,0.062 ± 0.0037,0.705 ± 0.061,0.319 ± 0.083,0.191 ± 0.045,0.0177 ± 0.0014
"CN(C)CCC(c1ccc(Cl)cc1)c1ccccn1 (single isomer, unassigned; (+)) [(+)-Chlorpheniramine maleate]",0.9827 ± 0.0045,0.997 ± 0.012,0.979 ± 0.004,1.005 ± 0.0071,0.968 ± 0.011,0.978 ± 0.003
